Assay results as given in PubChem BioAssay (Tox21).
Results filed as inconclusive are left out. Calls of active or inactive are those of the source. Unless noted, calls follow the shape of the dose curve; as a rule, active = well fitted cell-killing curve with a large enough effect in the repeat runs; inconclusive = weak or mixed curves, or effect the other way; inactive = no such curve, though single readings can be large or run the other way. Where a SMILES comes first, the peptide text is derived from it. [ ]: non-standard residue; d: D form. pGlu = O=C1CC[C@@H](C(=O)O)N1

biological target: Vitamin D3 receptor (Homo sapiens) (UniProt P11473); assay: qHTS assay to identify small molecule antagonists of the vitamin D receptor (VDR) signaling pathway (AID 743223; active = well fitted inhibition curve with a large enough effect in the signal ratio in the repeat runs, not every such curve was filed as active; the % refers to the signal ratio); conditions: VDR-UAS-bla HEK293T, beta-lactamase FRET ratio, 16 h; series mostly up to 61 µM; activity change, negative = inhibition: at the top concentration
Outline: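 Quantitative HTS in VDR-bla reporter cells stimulated with 1alpha,25-dihydroxyvitamin D3, 3 nM final. Compound exposure 16 h, 37C, 5% CO2. Read-out: beta-lactamase FRET substrate fluorescence, 2 h RT.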
% is scaled to controls: 0 for no effect and ±100 for the full control effect.

Sequence of Vitamin D3 receptor (Homo sapiens) (P11473 whole entry, looked up): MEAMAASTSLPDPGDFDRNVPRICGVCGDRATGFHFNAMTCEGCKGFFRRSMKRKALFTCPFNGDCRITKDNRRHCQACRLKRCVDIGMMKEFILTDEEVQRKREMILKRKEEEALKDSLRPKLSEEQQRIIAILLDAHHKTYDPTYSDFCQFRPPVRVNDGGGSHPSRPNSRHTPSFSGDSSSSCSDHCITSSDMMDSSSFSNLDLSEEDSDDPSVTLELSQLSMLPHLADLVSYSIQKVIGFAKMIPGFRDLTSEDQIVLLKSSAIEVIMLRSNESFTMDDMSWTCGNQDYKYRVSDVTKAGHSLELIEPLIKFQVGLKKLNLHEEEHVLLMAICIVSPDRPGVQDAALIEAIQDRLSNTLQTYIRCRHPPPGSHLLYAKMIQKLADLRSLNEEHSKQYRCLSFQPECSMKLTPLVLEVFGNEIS

| Compound | activity change, negative = inhibition |
| --- | --- |
| CCOC(=O)c1cnc2c(cnn2CC)c1NN=C(C)C | -13.5% (inactive) |
| COc1ccccc1OCC1CNC(=O)O1 (centres undefined) | 0.119% (inactive) |
| CO/N=C(\C(=O)N[C@@H]1C(=O)N2C(C(=O)O)=C(CSc3nc(=O)c(O)nn3C)CS[C@H]12)c1csc(N)n1 | -1.47% (inactive) |
| CCCc1nn(C)c2c(=O)[nH]c(-c3cc(S(=O)(=O)N4CCN(C)CC4)ccc3OCC)nc12 | 0.716% (inactive) |
| CCCCOC(=O)CCC(C)=O | -14.7% (inactive) |
| O=CN(CCO)CCO | 1.11% (inactive) |
| C[N+](C)(CCOc1ccccc1)Cc1cccs1 | -4.26% (inactive) |
| CC1=NN(c2cccc(S(=O)(=O)O)c2)C(=O)C1 | -1.21% (inactive) |
| CCOC(=O)C1=NOC(c2ccccc2)(c2ccccc2)C1 | 17.9% (inactive) |
| CCC(=O)OCc1ccccc1 | 0.435% (inactive) |
| COc1cc(C(=O)OC(COCCC(C)C)CN2CCOCC2)cc(OC)c1OC (centres undefined) | -2.4% (inactive) |
| CC12CCC(C(=O)C1=O)C2(C)C (centres undefined) | -2.8% [at 78.8 µM] (inactive) |
| Cc1ncc(COP(=O)(O)O)c(C=O)c1O | -4.68% (inactive) |
| CN1[C@@H]2CC[C@H]1CC(OC(=O)C(O)c1ccccc1)C2 (some centres undefined) | 6.49% (inactive) |
| CCN(CC#N)c1cccc(C)c1 | -0.857% (inactive) |
| CC1=NN(c2cc(S(=O)(=O)O)ccc2Cl)C(=O)C1N=Nc1ccccc1 (centres undefined) | 7.58% (inactive) |
| CC(=O)c1ccccc1[N+](=O)[O-] | -0.645% (inactive) |
| CC(C)CCCO | 1.97% (inactive) |
| CC(COc1ccccc1)NN (centres undefined) | -2.09% (inactive) |
| Nc1ccn([C@@H]2O[C@H](CO)[C@@H](O)[C@@H]2O)c(=O)n1 | 1.38% (inactive) |
| CCNC(=O)[C@@H]1CCCN1C(=O)[C@H](CCCN=C(N)N)NC(=O)[C@H](CC(C)C)NC(=O)CNC(=O)[C@H](Cc1ccc(O)cc1)NC(=O)[C@H](CO)NC(=O)[C@H](Cc1c[nH]c2ccccc12)NC(=O)[C@H](Cc1cnc[nH]1)NC(=O)[C@@H]1CCC(=O)N1 ([pGlu]HWSYGLRP-NHEt) | -2.28% (inactive) |
| CCCn1cc[n+](C)c1C | 18% [at 78.8 µM] (inactive) |
| Clc1cc(Cl)cc(Cl)c1 | -3.32% (inactive) |
| CC(C)COC(=O)c1ccc(N)cc1 | 4.02% (inactive) |

tested on: not listed separately; assay: qHTS assay to identify small molecule agonists of the vitamin D receptor (VDR) signaling pathway - cell viability counter screen (AID 743224); conditions: VDR-bla HEK293T viability, CellTiter-Glo luminescence, 16 h; series mostly up to 62.6 µM; activity change, negative = cytotoxicity: at the top concentration; also: nearly all actives have a fitted effect of over 50% in size
Outline: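 Plated VDR-bla cells (4 h, 37C) received compound, incubated 16 h, then LiveBLAzer substrate 2 h RT; CellTiter-Glo added afterwards, luminescence read at 30 min.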

| Compound | activity change, negative = cytotoxicity |
| --- | --- |
| O=C(O)CNC(=O)c1ccccc1 | -1.36% (inactive) |
| CCOC(=O)c1cnc2c(cnn2CC)c1NN=C(C)C | 1.03% (inactive) |
| COc1ccccc1OCC1CNC(=O)O1 (centres undefined) | -11.3% (inactive) |
| CO/N=C(\C(=O)N[C@@H]1C(=O)N2C(C(=O)O)=C(CSc3nc(=O)c(O)nn3C)CS[C@H]12)c1csc(N)n1 | 11.9% (inactive) |
| CCCc1nn(C)c2c(=O)[nH]c(-c3cc(S(=O)(=O)N4CCN(C)CC4)ccc3OCC)nc12 | -1.01% (inactive) |
| C[N+](C)(CCOc1ccccc1)Cc1cccs1 | -9.54% (inactive) |
| CC1=NN(c2cccc(S(=O)(=O)O)c2)C(=O)C1 | 17.4% (inactive) |
| CCOC(=O)C1=NOC(c2ccccc2)(c2ccccc2)C1 | -0.0583% (inactive) |
| CCC(=O)OCc1ccccc1 | 13.8% (inactive) |
| COc1cc(C(=O)OC(COCCC(C)C)CN2CCOCC2)cc(OC)c1OC (centres undefined) | 10.1% (inactive) |
| Cc1ncc(COP(=O)(O)O)c(C=O)c1O | 13.9% (inactive) |
| CC(=O)Oc1cccc(C)c1 | 11% (inactive) |
| CN1[C@@H]2CC[C@H]1CC(OC(=O)C(O)c1ccccc1)C2 (some centres undefined) | 1.2% (inactive) |
| CC(N)C12CC3CC(CC(C3)C1)C2 (centres undefined) | 3.61% (inactive) |
| CCN(CC#N)c1cccc(C)c1 | -4.01% (inactive) |
| CC1=NN(c2cc(S(=O)(=O)O)ccc2Cl)C(=O)C1N=Nc1ccccc1 (centres undefined) | -2.21% (inactive) |
| CC(=O)c1ccccc1[N+](=O)[O-] | 6.34% (inactive) |
| C=CCCC(=O)O | -13.9% (inactive) |
| CC(C)CCCO | 15.3% (inactive) |
| CC(COc1ccccc1)NN (centres undefined) | 7.18% (inactive) |
| Nc1ccn([C@@H]2O[C@H](CO)[C@@H](O)[C@@H]2O)c(=O)n1 | 16.2% (inactive) |
| CCNC(=O)[C@@H]1CCCN1C(=O)[C@H](CCCN=C(N)N)NC(=O)[C@H](CC(C)C)NC(=O)CNC(=O)[C@H](Cc1ccc(O)cc1)NC(=O)[C@H](CO)NC(=O)[C@H](Cc1c[nH]c2ccccc12)NC(=O)[C@H](Cc1cnc[nH]1)NC(=O)[C@@H]1CCC(=O)N1 ([pGlu]HWSYGLRP-NHEt) | 14.3% (inactive) |
| CCCn1cc[n+](C)c1C | 14.9% [at 81.1 µM] (inactive) |
| Clc1cc(Cl)cc(Cl)c1 | 12.8% (inactive) |
| CCOC(=O)COc1cc(-n2ncc(C(F)(F)F)c(C)c2=O)c(F)cc1Cl | -0.182% (inactive) |
| CC(C)COC(=O)c1ccc(N)cc1 | 11.2% (inactive) |
| CC(=O)OCC(=O)[C@@]1(O)[C@H](C)C[C@H]2[C@@H]3CCC4=CC(=O)C=C[C@]4(C)[C@@]3(F)[C@@H](O)C[C@@]21C | 13.5% (inactive) |
| O=C(O)CCCC[P+](c1ccccc1)(c1ccccc1)c1ccccc1 | 8.67% (inactive) |
| CC1=CCC(O)(C(C)C)CC1 (centres undefined) | 22.6% (inactive) |

tested on: not listed separately; assay: qHTS assay to identify small molecule antagonists of the vitamin D receptor (VDR) signaling pathway - cell viability counter screen (AID 743225); conditions: VDR-bla HEK293T viability, CellTiter-Glo luminescence, 16 h; series mostly up to 61 µM; viability change, negative = cytotoxic: at the top concentration; also: nearly all actives have a fitted effect of over 50% in size
Outline: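 Same-well multiplex: following 16 h treatment of HEK 293T cells carrying a UAS-driven beta-lactamase reporter with compound and agonist (3 nM final), and a 2 h FRET substrate step, CellTiter-Glo was added and luminescence read after 30 min.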

| Compound | viability change, negative = cytotoxic |
| --- | --- |
| O=C(O)CNC(=O)c1ccccc1 | -7.22% (inactive) |
| CC(C)CC(C)(N)C#N (centres undefined) | -5.1% [at 78.8 µM] (inactive) |
| CCOC(=O)c1cnc2c(cnn2CC)c1NN=C(C)C | 1.49% (inactive) |
| COc1ccccc1OCC1CNC(=O)O1 (centres undefined) | 0.0509% (inactive) |
| CO/N=C(\C(=O)N[C@@H]1C(=O)N2C(C(=O)O)=C(CSc3nc(=O)c(O)nn3C)CS[C@H]12)c1csc(N)n1 | -1.12% (inactive) |
| O=C1CCCCCCCCCCCCCCO1 | 4.92% (inactive) |
| CCCc1nn(C)c2c(=O)[nH]c(-c3cc(S(=O)(=O)N4CCN(C)CC4)ccc3OCC)nc12 | 0% (inactive) |
| CCCCOC(=O)CCC(C)=O | 1.33% (inactive) |
| C[N+](C)(CCOc1ccccc1)Cc1cccs1 | 3.39% (inactive) |
| CCOC(=O)C1=NOC(c2ccccc2)(c2ccccc2)C1 | -1.81% (inactive) |
| CCC(=O)OCc1ccccc1 | 11.8% (inactive) |
| COc1cc(C(=O)OC(COCCC(C)C)CN2CCOCC2)cc(OC)c1OC (centres undefined) | 1.35% (inactive) |
| CC12CCC(C(=O)C1=O)C2(C)C (centres undefined) | -18.1% [at 78.8 µM] (inactive) |
| NC(N)=NCCN1CCCCCCC1 | -3.67% [at 0.628 µM] (inactive) |
| Cc1ncc(COP(=O)(O)O)c(C=O)c1O | -0.75% (inactive) |
| CC(=O)Oc1cccc(C)c1 | 6.48% (inactive) |
| CN1[C@@H]2CC[C@H]1CC(OC(=O)C(O)c1ccccc1)C2 (some centres undefined) | 0.317% (inactive) |
| CC(N)C12CC3CC(CC(C3)C1)C2 (centres undefined) | 2.36% (inactive) |

| Compound | viability change, negative = cytotoxic |
| --- | --- |
| CCN(CC#N)c1cccc(C)c1 | 0.728% (inactive) |
| CC1=NN(c2cc(S(=O)(=O)O)ccc2Cl)C(=O)C1N=Nc1ccccc1 (centres undefined) | 15.6% (inactive) |
| CC(=O)c1ccccc1[N+](=O)[O-] | -9.28% (inactive) |
| C=CCCC(=O)O | -23.3% (inactive) |
| O=C(O)CC(C(=O)O)S(=O)(=O)O (centres undefined) | 11.2% (inactive) |
| CC(C)CCCO | 12.9% (inactive) |
| CC(COc1ccccc1)NN (centres undefined) | 8.26% (inactive) |
| Nc1ccn([C@@H]2O[C@H](CO)[C@@H](O)[C@@H]2O)c(=O)n1 | -2.81% (inactive) |
| CCNC(=O)[C@@H]1CCCN1C(=O)[C@H](CCCN=C(N)N)NC(=O)[C@H](CC(C)C)NC(=O)CNC(=O)[C@H](Cc1ccc(O)cc1)NC(=O)[C@H](CO)NC(=O)[C@H](Cc1c[nH]c2ccccc12)NC(=O)[C@H](Cc1cnc[nH]1)NC(=O)[C@@H]1CCC(=O)N1 ([pGlu]HWSYGLRP-NHEt) | -0.289% (inactive) |
| CCCCN(CCC(=O)OCC)C(C)=O | 10.5% (inactive) |
| CCCn1cc[n+](C)c1C | 0.23% [at 78.8 µM] (inactive) |
| Clc1cc(Cl)cc(Cl)c1 | -0.38% (inactive) |
| CCOC(=O)COc1cc(-n2ncc(C(F)(F)F)c(C)c2=O)c(F)cc1Cl | -9.08% (inactive) |
| CC(C)COC(=O)c1ccc(N)cc1 | 7.41% (inactive) |
| CC(=O)OCC(=O)[C@@]1(O)[C@H](C)C[C@H]2[C@@H]3CCC4=CC(=O)C=C[C@]4(C)[C@@]3(F)[C@@H](O)C[C@@]21C | -12.4% (inactive) |
| O=C(O)CCCC[P+](c1ccccc1)(c1ccccc1)c1ccccc1 | 36.8% (inactive) |
| CC1=CCC(O)(C(C)C)CC1 (centres undefined) | 3.3% (inactive) |
| [K+] | 2.56% (inactive) |
